From PubChem BioAssay
DT40 TDP1 CPT = growth inhibition of DT40 Tdp1-/-;hTDP1 cells with camptothecin (screen for TDP1 inhibitors); chicken DT40 Tdp1-/-;hTDP1 cells + 20 nM CPT, ATP luminescence, 48 h; Potency, µM (highest dose often 46.2 µM), inactives show at the top dose activity change, negative = growth inhibition, hits mostly inhibitors; 12% of 420,000 active; AID 686979; note: potency is the fitted concentration of half-maximal effect; % is set by controls: 0 for no effect and ±100 for the full control effect; nearly all actives have a fitted effect of over 55% in size
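Chicken DT40 Tdp1-/- cells stably complemented with human TDP1 were seeded at 400 cells/well in medium containing 20 nM camptothecin, exposed to pin-transferred compounds, and grown at 37 °C for at least 48 hr. Viability was read as ATP luminescence.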
DT40 TDP1 no CPT = qHTS for Inhibitors of human tyrosyl-DNA phosphodiesterase 1 (TDP1): qHTS in cells in absence of CPT | DT40 Tdp1-/- hTDP1 cells, no CPT, ATP luminescence, 48 h | Potency, µM (titrated, usually from 46.2 µM), for the others: at the highest dose activity change, negative = growth inhibition, most hits filed as inhibitors | 15% of 420,000 active; note: potency is the fitted concentration of half-maximal effect; % is set by controls: 0 for no effect and ±100 for the full control effect; nearly all actives have a fitted effect of over 55% in size
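DT40 Tdp1-/-;hTDP1 cells, no CPT (DMSO vehicle only), 400 cells/well; compounds pin-transferred; ≥48 hr, 37 °C; CellTiter-Glo 30 min RT dark, luminescence read.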
MCF10A rereplic = induces DNA re-replication in MCF 10a normal breast cells | 2.9% of 350,000 active | Potency, µM (highest dose often 46.1 µM), for inactives: top-dose activity, positive = re-replication, hits mostly activators | MCF 10A DNA re-replication, Hoechst nuclear intensity, 48 h; note: potency is the fitted concentration of half-maximal effect; % of control where 0% means no effect; nearly all actives have a fitted effect of over 50% in size
IL-1B inflam inh = inflammasome signaling inhibition, IL-1 beta readout. activity change, % at 57.5 µM. 4.7% of 360,000 active. THP-1 LPS/ATP IL-1B secretion, AlphaLISA, 16 h; active compounds read low; in the data active = activity change below about -50%; inconclusive = mostly about -30% to -49%; note: % is set by controls: 0 for no effect and ±100 for the full control effect
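Secreted IL-1B measured by AlphaLISA bead assay after 16 h compound exposure of THP-1 cells; compounds (final up to 57.5 uM) added 1 h before LPS (250 ng/mL) and ATP (1.25 mM) stimulation; lower signal means less secretion.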
SW480 rerep = induces DNA re-replication in SW480 colon adenocarcinoma cells; SW480 DNA re-replication, Hoechst DNA content imaging, 48 h; Potency, µM (top dose mostly 46.1 µM), for inactives: at the highest dose re-replication activation, most hits filed as activators; 1.8% of 340,000 active; AID 624297; note: potency is the fitted concentration of half-maximal effect; % of control where 0% means no effect; nearly all actives have a fitted effect of over 55% in size
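Per well, 250 cells were exposed to pinned compound for 48 hr. Nuclear DNA was visualised with Hoechst (40 min, 37 C) and total object intensity recorded by fluorescence scanning.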
Chronic BCR inh = blocks chronic active B-cell receptor signaling; ABC-DLBCL IkBa-CBG/CBR reporter, luminescence ratio, 4 h; Potency, µM (doses to about 46.1 µM), for the others: top-dose activity change, negative = inhibition, most hits filed as inhibitors; 0.05% of 340,000 active; AID 493014; active = well fitted inhibition curve with a large enough effect in the signal ratio, with a control signal flat, not every such curve was filed as active; inconclusive = small, poorly fitted or top-dose-only effect, or effect the other way, or a change in a side signal; the % refers to the signal ratio;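 note: potency is the fitted concentration of half-maximal effect; plate controls were basal doxycycline-induced cells for no effect and cells given 10 µM MG132 for full effect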
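TMD8 human ABC-DLBCL cells with doxycycline-inducible IκBα–green luciferase fusion and unfused red luciferase, in 0.5% FBS medium; compounds up to 46 uM, 4 h at 37C. Green/red luminescence ratio, filter-overlap corrected, fitted to concentration-response curves.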
* hit, by the source's call. Hits are enriched below; roughly 19% of the tested compounds scored in any of these assays. Unless noted, calls come from the whole dose curve; as a rule, active = well fitted curve in the direction sought with a large enough effect; inconclusive = small, poorly fitted or top-dose-only effect, or another doubt; inactive = no such curve, though single readings can be large; an effect the other way counts as inactive or inconclusive.

How did COc1ccc(-c2nnc(OCc3ccccc3)c3ccccc23)cc1 do in these assays?
DT40 TDP1 CPT: inconclusive; DT40 TDP1 no CPT: inconclusive; MCF10A rereplic: 2.8%; IL-1B inflam inh: -86.6*; SW480 rerep: 13.2%; Chronic BCR inh: inconclusive

How did Cc1cnc(CNc2ncncc2-c2ccccc2C)cn1 do in these assays?
DT40 TDP1 CPT: -0.9%; DT40 TDP1 no CPT: inconclusive

How did O=C(NCCc1cccs1)C(c1ccccc1)c1ccccc1 do in these assays?
DT40 TDP1 CPT: inconclusive; DT40 TDP1 no CPT: inconclusive; MCF10A rereplic: 5.3%; IL-1B inflam inh: -7.2; SW480 rerep: -4.4%; Chronic BCR inh: -1.0%

Results for COc1cc2c(cc1OC)CN(C(=O)CN1CCN(S(=O)(=O)c3ccccc3Br)CC1)CC2 ?
DT40 TDP1 CPT: inconclusive; DT40 TDP1 no CPT: 2.06µM*; MCF10A rereplic: -3.4%; IL-1B inflam inh: -3.8; SW480 rerep: 0.7%; Chronic BCR inh: inconclusive

What do the screens show for `CCCCn1c(-c2csc(C(C)C)c2)n[nH]c1=S`?
DT40 TDP1 CPT: -15.2%; DT40 TDP1 no CPT: -11.5%; MCF10A rereplic: -4.1%; IL-1B inflam inh: 11.1; SW480 rerep: -10.1%; Chronic BCR inh: inconclusive

What do the screens show for `CC(c1ccccc1)n1cnc2ccccc2c1=O` (stereo not drawn)?
DT40 TDP1 CPT: -15.5%; DT40 TDP1 no CPT: -17.6%; MCF10A rereplic: -11.1%; IL-1B inflam inh: 27.3; SW480 rerep: -0.9%; Chronic BCR inh: -2.8%

What do the screens show for `Cc1ccc(OCCCCN2CCC(C)CC2)c(Br)c1`?
DT40 TDP1 CPT: 23.1µM*; DT40 TDP1 no CPT: inconclusive; MCF10A rereplic: 15.1%; IL-1B inflam inh: -28.5; SW480 rerep: 4.5%; Chronic BCR inh: inconclusive

How did COc1cccc(CC(=O)OCC(=O)NC(Cc2ccccc2)C(C)=O)c1 (stereo not drawn) do in these assays?
DT40 TDP1 CPT: -6.0%; DT40 TDP1 no CPT: -0.1%; MCF10A rereplic: 3.2%; IL-1B inflam inh: 14.3; SW480 rerep: -12.0%; Chronic BCR inh: -0.7%

What do the screens show for `COC(=O)COc1cccc2c(=O)n(CC(=O)N3CCC(C)CC3)ccc12`?
DT40 TDP1 CPT: 3.0%; DT40 TDP1 no CPT: -4.1%; MCF10A rereplic: 8.5%; IL-1B inflam inh: -60.8*; SW480 rerep: -19.0%; Chronic BCR inh: 9.9%

How did CCOC(=O)C1CCCN(C(=O)c2ccc3c(c2)sc2nc(-c4ccc(C)cc4C)cn23)C1 (stereo not drawn) do in these assays?
DT40 TDP1 CPT: 16.4µM*; DT40 TDP1 no CPT: 18.4µM*

Results for Cc1cccc(C)c1NC(=O)C1(C)CSCC(=O)N1Cc1ccco1 (stereo not drawn) ?
DT40 TDP1 CPT: 3.9%; DT40 TDP1 no CPT: 21.8%; IL-1B inflam inh: 41.3

Results for CN1CCN(C(CNC(=O)C(=O)Nc2ccc3c(c2)OCCO3)c2ccc(F)cc2)CC1 (stereo not drawn) ?
DT40 TDP1 CPT: -6.0%; DT40 TDP1 no CPT: -29.0%; MCF10A rereplic: -2.3%; IL-1B inflam inh: inconclusive; SW480 rerep: 369.9%; Chronic BCR inh: -6.9%

Results for O=C(Nc1cccnc1Cl)c1cc2ccccc2o1 ?
DT40 TDP1 CPT: -1.4%; DT40 TDP1 no CPT: 22.1%; MCF10A rereplic: 3.2%; IL-1B inflam inh: 20.9; SW480 rerep: -19.5%; Chronic BCR inh: inconclusive

What do the screens show for `Cc1ccc2cc(CN(CC3CCCO3)C(=S)NCc3ccco3)c(=O)[nH]c2c1C` (stereo not drawn)?
DT40 TDP1 CPT: inconclusive; DT40 TDP1 no CPT: 13µM*; MCF10A rereplic: 16.2%; IL-1B inflam inh: inconclusive; SW480 rerep: 20.5%; Chronic BCR inh: -5.7%

What do the screens show for `Cc1nn(C)c(Oc2ccccc2)c1CCNS(=O)(=O)c1ccc(Cl)cc1`?
DT40 TDP1 CPT: 16.4µM*; DT40 TDP1 no CPT: 16.4µM*; MCF10A rereplic: 9.6%; IL-1B inflam inh: inconclusive; SW480 rerep: 0.6%; Chronic BCR inh: -11.0%

Results for CCCOc1ccc(CNC(=O)C(C)n2nc(C)n3c(cc4occc43)c2=O)cc1 (stereo not drawn) ?
DT40 TDP1 CPT: -22.8%; DT40 TDP1 no CPT: -29.0%

How did Cc1cc(F)ccc1NC(=O)c1ccc(NS(=O)(=O)c2cccs2)cc1 do in these assays?
DT40 TDP1 CPT: -6.1%; DT40 TDP1 no CPT: inconclusive; IL-1B inflam inh: -0.9

How did O=S(=O)(c1ccccc1)N1N=C(c2ccc(O)cc2)CC1c1ccco1 (stereo not drawn) do in these assays?
DT40 TDP1 CPT: 8.2µM*; DT40 TDP1 no CPT: 7.31µM*; MCF10A rereplic: -23.4%; IL-1B inflam inh: 20.3; SW480 rerep: 3.6%; Chronic BCR inh: inconclusive

Results for COc1ccc2cc(C3OCCO3)c(Cl)nc2c1 ?
DT40 TDP1 CPT: -1.2%; DT40 TDP1 no CPT: -9.9%; MCF10A rereplic: -0.4%; IL-1B inflam inh: -9.1; SW480 rerep: -1.6%; Chronic BCR inh: inconclusive

How did CCc1ccc(OCCCn2c(CCNC(=O)C3CCCCC3)nc3ccccc32)cc1 do in these assays?
DT40 TDP1 CPT: inconclusive; DT40 TDP1 no CPT: -21.1%

What do the screens show for `O=C(CCl)Nc1cccc2ncccc12`?
DT40 TDP1 CPT: 8.2µM*; DT40 TDP1 no CPT: 9.2µM*; MCF10A rereplic: inconclusive; IL-1B inflam inh: -99.3*; SW480 rerep: inconclusive; Chronic BCR inh: inconclusive

Results for Fc1ccc(Nc2ncnc3ccc(-c4ccoc4)cc23)cc1 ?
DT40 TDP1 CPT: 14.6µM*; DT40 TDP1 no CPT: inconclusive

How did Cc1cc(C)c2[nH]c(=O)c(CN(CC3CCCO3)C(=O)c3cnccn3)cc2c1 (stereo not drawn) do in these assays?
DT40 TDP1 CPT: 0.0%; DT40 TDP1 no CPT: -27.1%; MCF10A rereplic: 0.5%; IL-1B inflam inh: -0.1; SW480 rerep: -5.9%; Chronic BCR inh: inconclusive

What do the screens show for `COCCCNC(=O)c1cc(C(=O)c2c(-c3c(Cl)cccc3Cl)noc2C)c[nH]1`?
DT40 TDP1 CPT: 23.1µM*; DT40 TDP1 no CPT: 23.1µM*; MCF10A rereplic: inconclusive; IL-1B inflam inh: 0.0; SW480 rerep: inconclusive; Chronic BCR inh: inconclusive

What do the screens show for `O=C(Nc1ccccc1Oc1cccnc1)C1CCCN(C/C=C/c2ccc(F)cc2)C1` (stereo not drawn)?
DT40 TDP1 CPT: inconclusive; DT40 TDP1 no CPT: inconclusive; MCF10A rereplic: inconclusive; IL-1B inflam inh: -59.0*; SW480 rerep: 9.7%; Chronic BCR inh: -8.5%
